Experimental data reported in ChEMBL document CHEMBL1961873, “Compounds: GSK PKIS; Assays: Nanosyn kinase panel” (2012).

Experiments:
[1] = biological target: Mitogen-activated protein kinase 3 (Homo sapiens) (UniProt P27361); conditions: at 1 µM;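 also: values are mean percent inhibition of MAPK3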
[2] = biological target: SRSF protein kinase 3 (Homo sapiens) (UniProt Q9UPE1); conditions: at 0.1 µM
[3] = biological target: SRSF protein kinase 3 (Homo sapiens) (UniProt Q9UPE1); conditions: at 1 µM
[4] = biological target: Mitogen-activated protein kinase 14 (Homo sapiens) (UniProt Q16539); conditions: at 0.1 µM
[5] = biological target: Mitogen-activated protein kinase 14 (Homo sapiens) (UniProt Q16539); conditions: at 1 µM
[6] = biological target: Mitogen-activated protein kinase 11 (Homo sapiens) (UniProt Q15759); conditions: at 0.1 µM
[7] = biological target: Mitogen-activated protein kinase 11 (Homo sapiens) (UniProt Q15759); conditions: at 1 µM
[8] = biological target: T1, Mitogen-activated protein kinase 13 (Homo sapiens) (UniProt O15264); conditions: at 0.1 µM
T1 sequence (whole entry): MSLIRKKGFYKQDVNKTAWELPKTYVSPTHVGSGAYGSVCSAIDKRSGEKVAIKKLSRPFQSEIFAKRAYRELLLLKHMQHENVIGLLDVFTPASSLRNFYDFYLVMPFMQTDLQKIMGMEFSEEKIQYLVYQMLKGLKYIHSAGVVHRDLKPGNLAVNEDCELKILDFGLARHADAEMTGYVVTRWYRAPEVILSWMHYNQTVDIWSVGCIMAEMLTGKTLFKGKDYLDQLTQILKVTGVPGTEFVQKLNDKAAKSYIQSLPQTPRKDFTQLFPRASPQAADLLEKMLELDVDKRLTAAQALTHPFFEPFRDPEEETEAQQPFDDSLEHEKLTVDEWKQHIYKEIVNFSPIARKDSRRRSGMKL

[9] = biological target: T1, Mitogen-activated protein kinase 13 (Homo sapiens); conditions: at 1 µM
[10] = biological target: T2, Mitogen-activated protein kinase 12 (Homo sapiens) (UniProt P53778); conditions: at 0.1 µM
T2 sequence (whole entry): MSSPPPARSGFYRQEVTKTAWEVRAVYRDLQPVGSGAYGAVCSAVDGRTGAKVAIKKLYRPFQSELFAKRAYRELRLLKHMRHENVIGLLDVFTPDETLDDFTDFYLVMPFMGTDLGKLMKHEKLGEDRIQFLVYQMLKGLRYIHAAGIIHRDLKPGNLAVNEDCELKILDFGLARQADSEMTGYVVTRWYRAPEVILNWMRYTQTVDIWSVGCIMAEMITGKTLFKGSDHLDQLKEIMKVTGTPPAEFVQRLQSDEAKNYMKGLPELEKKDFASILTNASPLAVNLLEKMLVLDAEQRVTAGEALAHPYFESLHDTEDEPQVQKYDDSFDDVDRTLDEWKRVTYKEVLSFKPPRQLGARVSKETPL

[11] = biological target: T2, Mitogen-activated protein kinase 12 (Homo sapiens); conditions: at 1 µM
[12] = biological target: SRSF protein kinase 1 (Homo sapiens) (UniProt Q96SB4); conditions: at 0.1 µM
[13] = biological target: SRSF protein kinase 1 (Homo sapiens) (UniProt Q96SB4); conditions: at 1 µM
[14] = biological target: Phosphatidylinositol 4,5-bisphosphate 3-kinase catalytic subunit alpha isoform (Homo sapiens) (UniProt P42336); conditions: at 0.1 µM
[15] = biological target: Phosphatidylinositol 4,5-bisphosphate 3-kinase catalytic subunit alpha isoform (Homo sapiens) (UniProt P42336); conditions: at 1 µM
[16] = biological target: T3, Phosphatidylinositol 4,5-bisphosphate 3-kinase catalytic subunit delta isoform (Homo sapiens) (UniProt O00329); conditions: at 0.1 µM
T3 sequence (whole entry): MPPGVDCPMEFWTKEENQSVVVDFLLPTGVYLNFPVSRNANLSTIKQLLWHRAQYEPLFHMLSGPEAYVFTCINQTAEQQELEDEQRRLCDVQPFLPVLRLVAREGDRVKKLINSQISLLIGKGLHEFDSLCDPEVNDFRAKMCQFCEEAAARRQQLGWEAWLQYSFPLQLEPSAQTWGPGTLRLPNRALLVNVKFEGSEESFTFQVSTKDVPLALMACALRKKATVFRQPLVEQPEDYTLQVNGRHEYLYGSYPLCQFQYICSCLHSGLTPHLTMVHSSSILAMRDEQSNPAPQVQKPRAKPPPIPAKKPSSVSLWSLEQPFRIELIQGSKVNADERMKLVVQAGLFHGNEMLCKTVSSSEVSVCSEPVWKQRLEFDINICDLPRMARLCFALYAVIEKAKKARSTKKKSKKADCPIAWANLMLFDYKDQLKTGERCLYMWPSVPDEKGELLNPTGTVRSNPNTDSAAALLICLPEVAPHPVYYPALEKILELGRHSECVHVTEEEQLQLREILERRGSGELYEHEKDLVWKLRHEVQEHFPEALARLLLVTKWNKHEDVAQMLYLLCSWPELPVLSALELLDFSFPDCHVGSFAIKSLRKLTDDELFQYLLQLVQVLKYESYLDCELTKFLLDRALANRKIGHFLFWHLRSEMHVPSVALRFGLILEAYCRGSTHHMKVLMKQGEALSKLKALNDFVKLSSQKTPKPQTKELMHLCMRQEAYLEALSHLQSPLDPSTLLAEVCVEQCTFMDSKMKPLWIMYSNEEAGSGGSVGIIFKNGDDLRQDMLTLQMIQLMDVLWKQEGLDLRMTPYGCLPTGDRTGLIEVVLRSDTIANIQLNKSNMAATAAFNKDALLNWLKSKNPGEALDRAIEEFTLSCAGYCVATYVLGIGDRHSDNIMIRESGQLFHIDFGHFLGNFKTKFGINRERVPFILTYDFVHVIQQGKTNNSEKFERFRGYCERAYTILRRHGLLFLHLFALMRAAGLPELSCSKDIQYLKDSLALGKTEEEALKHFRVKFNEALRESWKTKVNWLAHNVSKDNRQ

[17] = biological target: T3, Phosphatidylinositol 4,5-bisphosphate 3-kinase catalytic subunit delta isoform (Homo sapiens); conditions: at 1 µM
[18] = biological target: Phosphatidylinositol 4-kinase beta (Homo sapiens) (UniProt Q9UBF8); conditions: at 0.1 µM
[19] = biological target: Phosphatidylinositol 4-kinase beta (Homo sapiens) (UniProt Q9UBF8); conditions: at 1 µM
[20] = biological target: Sphingosine kinase 1 (Homo sapiens) (UniProt Q9NYA1); conditions: at 0.1 µM;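 also: mean percent inhibition of SPHK1 activity, measured within the GSK PKIS screening panel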
Chain of Sphingosine kinase 1 (Homo sapiens) (Q9NYA1 whole entry): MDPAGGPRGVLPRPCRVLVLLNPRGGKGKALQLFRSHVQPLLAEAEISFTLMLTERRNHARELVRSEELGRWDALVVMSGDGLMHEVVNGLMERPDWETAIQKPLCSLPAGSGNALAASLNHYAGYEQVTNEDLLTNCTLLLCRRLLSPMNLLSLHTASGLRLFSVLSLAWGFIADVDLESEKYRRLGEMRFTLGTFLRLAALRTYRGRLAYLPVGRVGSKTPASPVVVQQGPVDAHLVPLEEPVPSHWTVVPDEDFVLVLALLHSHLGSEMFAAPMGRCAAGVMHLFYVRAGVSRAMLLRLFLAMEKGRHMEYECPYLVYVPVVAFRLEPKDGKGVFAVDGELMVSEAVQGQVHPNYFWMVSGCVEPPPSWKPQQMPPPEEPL

Chain of Mitogen-activated protein kinase 11 (Homo sapiens) (Q15759 whole entry): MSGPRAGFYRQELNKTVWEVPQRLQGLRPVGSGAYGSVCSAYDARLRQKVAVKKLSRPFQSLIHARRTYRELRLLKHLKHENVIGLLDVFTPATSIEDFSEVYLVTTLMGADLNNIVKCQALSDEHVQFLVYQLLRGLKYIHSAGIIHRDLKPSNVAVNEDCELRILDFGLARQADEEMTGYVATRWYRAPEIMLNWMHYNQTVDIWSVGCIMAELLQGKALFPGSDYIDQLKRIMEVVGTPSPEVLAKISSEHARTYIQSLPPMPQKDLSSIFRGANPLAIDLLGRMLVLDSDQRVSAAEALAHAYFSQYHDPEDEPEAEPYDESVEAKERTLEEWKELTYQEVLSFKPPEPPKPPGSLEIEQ
Chain of Phosphatidylinositol 4,5-bisphosphate 3-kinase catalytic subunit alpha isoform (Homo sapiens) (P42336 whole entry, canonical isoform): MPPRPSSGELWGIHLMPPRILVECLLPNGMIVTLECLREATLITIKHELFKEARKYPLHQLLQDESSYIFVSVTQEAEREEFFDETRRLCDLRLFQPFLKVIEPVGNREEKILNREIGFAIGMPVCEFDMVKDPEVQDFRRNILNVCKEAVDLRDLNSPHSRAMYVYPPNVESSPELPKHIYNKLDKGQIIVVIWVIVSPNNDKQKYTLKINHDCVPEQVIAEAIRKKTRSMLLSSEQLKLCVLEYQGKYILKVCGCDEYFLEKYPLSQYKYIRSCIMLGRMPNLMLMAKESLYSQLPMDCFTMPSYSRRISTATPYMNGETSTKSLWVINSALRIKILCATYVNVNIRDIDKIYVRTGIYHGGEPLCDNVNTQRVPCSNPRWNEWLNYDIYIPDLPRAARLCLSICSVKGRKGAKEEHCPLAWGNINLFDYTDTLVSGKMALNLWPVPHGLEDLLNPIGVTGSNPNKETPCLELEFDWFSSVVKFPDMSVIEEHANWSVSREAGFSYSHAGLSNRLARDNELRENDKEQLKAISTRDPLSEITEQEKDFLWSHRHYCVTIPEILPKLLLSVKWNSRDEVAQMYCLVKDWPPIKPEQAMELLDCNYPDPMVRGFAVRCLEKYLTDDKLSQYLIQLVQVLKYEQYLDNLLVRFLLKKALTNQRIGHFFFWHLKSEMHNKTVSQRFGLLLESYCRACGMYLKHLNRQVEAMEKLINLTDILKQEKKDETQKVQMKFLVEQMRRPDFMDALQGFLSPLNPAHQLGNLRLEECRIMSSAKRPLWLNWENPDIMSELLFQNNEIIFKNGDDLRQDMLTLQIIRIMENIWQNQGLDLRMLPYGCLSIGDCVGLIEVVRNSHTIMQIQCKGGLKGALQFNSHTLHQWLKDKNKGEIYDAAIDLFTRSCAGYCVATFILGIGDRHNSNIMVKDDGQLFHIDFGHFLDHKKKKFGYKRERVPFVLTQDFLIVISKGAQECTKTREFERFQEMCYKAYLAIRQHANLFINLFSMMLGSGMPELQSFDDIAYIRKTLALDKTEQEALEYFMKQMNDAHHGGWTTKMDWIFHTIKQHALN
Chain of Phosphatidylinositol 4-kinase beta (Homo sapiens) (Q9UBF8 2-816 limits assumed): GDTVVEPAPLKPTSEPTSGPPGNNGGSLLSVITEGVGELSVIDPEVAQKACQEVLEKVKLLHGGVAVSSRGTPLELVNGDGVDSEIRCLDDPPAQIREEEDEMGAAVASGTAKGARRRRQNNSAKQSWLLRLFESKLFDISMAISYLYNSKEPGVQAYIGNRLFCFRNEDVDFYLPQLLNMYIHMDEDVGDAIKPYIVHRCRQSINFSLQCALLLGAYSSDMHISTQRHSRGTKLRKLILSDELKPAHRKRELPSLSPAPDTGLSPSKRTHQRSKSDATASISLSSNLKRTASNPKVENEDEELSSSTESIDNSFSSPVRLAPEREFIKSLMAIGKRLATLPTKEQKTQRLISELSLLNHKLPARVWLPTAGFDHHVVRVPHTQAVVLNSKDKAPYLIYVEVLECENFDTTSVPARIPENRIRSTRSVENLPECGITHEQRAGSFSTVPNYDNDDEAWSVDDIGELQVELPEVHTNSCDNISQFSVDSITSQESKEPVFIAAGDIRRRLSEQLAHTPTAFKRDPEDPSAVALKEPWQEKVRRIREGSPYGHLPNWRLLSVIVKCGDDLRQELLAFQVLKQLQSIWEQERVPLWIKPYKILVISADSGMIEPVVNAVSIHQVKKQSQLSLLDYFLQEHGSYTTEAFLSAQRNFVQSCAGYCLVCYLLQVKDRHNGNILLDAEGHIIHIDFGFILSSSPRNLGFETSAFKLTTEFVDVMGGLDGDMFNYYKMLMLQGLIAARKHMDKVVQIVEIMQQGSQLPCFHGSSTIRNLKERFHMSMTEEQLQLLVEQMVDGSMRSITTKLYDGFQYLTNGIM
Chain of SRSF protein kinase 3 (Homo sapiens) (Q9UPE1 whole entry): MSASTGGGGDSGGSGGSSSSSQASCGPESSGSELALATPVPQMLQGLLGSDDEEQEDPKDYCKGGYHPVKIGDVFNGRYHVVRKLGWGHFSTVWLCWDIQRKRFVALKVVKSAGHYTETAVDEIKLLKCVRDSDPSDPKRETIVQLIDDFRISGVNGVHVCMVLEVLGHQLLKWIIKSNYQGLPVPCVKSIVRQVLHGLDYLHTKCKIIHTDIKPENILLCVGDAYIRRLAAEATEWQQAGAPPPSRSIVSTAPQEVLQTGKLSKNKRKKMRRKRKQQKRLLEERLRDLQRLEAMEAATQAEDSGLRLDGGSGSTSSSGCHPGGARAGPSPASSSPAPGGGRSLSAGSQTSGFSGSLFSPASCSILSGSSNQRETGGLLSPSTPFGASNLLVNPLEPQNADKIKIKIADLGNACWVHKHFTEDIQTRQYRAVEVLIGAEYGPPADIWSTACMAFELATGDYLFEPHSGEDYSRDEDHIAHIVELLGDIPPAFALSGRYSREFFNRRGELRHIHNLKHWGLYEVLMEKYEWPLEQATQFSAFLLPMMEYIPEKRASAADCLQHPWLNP
Chain of Mitogen-activated protein kinase 14 (Homo sapiens) (Q16539 whole entry): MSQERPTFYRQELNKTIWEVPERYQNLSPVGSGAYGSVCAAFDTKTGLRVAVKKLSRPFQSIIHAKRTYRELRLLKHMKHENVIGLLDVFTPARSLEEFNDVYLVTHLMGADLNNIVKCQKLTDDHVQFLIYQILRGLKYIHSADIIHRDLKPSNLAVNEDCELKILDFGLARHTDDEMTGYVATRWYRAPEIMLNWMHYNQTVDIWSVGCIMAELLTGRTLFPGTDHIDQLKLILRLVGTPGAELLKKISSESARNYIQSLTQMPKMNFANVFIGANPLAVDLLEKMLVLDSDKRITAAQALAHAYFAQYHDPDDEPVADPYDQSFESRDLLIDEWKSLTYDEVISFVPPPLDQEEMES
Chain of Mitogen-activated protein kinase 3 (Homo sapiens) (P27361 whole entry): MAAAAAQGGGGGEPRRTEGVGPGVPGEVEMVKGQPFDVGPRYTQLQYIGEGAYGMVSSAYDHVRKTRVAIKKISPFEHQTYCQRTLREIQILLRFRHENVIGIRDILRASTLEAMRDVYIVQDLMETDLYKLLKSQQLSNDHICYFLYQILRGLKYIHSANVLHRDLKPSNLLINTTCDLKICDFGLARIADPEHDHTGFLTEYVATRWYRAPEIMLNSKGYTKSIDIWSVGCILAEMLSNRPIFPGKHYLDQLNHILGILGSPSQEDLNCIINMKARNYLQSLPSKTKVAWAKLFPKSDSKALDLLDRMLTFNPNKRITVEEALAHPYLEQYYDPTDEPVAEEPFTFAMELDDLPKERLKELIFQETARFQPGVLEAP
Chain of SRSF protein kinase 1 (Homo sapiens) (Q96SB4 whole entry, canonical isoform): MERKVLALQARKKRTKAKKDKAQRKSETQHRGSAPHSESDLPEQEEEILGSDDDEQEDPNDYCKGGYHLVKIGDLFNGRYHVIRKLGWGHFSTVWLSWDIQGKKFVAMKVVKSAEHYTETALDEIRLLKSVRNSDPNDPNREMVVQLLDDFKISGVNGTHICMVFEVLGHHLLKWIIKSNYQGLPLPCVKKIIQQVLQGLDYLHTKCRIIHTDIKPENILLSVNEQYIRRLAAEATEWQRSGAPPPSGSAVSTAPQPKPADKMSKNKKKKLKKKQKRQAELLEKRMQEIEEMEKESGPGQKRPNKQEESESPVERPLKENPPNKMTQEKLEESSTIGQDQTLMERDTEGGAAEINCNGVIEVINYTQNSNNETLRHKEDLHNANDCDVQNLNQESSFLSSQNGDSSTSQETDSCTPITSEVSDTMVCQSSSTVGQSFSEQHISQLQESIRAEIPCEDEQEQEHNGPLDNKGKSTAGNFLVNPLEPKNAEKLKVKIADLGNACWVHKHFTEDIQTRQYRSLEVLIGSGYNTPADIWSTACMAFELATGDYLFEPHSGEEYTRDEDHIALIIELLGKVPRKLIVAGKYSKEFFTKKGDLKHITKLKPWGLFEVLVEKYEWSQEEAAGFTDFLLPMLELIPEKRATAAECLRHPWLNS

Compound	inhibition [1]	inhibition [2]	inhibition [3]	inhibition [4]	inhibition [5]	inhibition [6]	inhibition [7]	inhibition [8]	inhibition [9]	inhibition [10]	inhibition [11]	inhibition [12]	inhibition [13]	inhibition [14]	inhibition [15]	inhibition [16]	inhibition [17]	inhibition [18]	inhibition [19]	inhibition [20]
Fc1cccc(COc2ccc(Nc3ncnc4sc(-c5cccs5)cc34)cc2Cl)c1	1.8%	0.46%	0.83%	0.93%	1.59%	-0.98%	-0.33%	1.26%	0.64%	0.6%	0.86%	0.18%	-1.11%	0.9%	4.07%	-0.78%	2.29%	0.44%	-0.43%	-1.15%
CC(C)=Cc1cccc2c1/C(=N/Nc1ccc(S(N)(=O)=O)cc1)C(=O)N2	2.62%	-0.98%	3.29%	0.04%	1.72%	0.78%	5.29%	0.28%	1.32%	-0.48%	-0.16%	0.13%	2.55%	0.06%	1.06%	0.23%	1.67%	1.78%	3.22%	2.28%
CCCN1CCC=C(c2ccc(Nc3nc(Nc4ccccc4C(N)=O)c4cc[nH]c4n3)c(C)c2)C1	11.3%	4.11%	12.7%	4.64%	7.87%	2.75%	7.8%	4.35%	8.15%	3.52%	6.14%	-2.75%	12%	4.1%	19.9%	1.79%	17.8%	-1.7%	-0.01%	0.57%
CCn1c(-c2nonc2N)nc2cncc(C(=O)N3CCNCC3)c21	7.02%	0.64%	-1.54%	14.5%	20.5%	5.86%	5.3%	6.15%	7.35%	3.73%	5.97%	-1.32%	-1.85%	5.78%	5.67%	1.16%	2.58%	-4.56%		-1.49%
COc1ccc2cc(-c3c(-c4ccncc4)nc(-c4ccc([S+](C)[O-])cc4)n3C)ccc2c1 (stereo not drawn)	0.18%	-1.39%	-1.03%	1.72%	8.34%	3.87%	7.24%	-1.65%	3.19%	2.2%	2.03%	-3.09%	-4.71%	2.81%	3.47%	6.86%	3.16%	-2.02%	-2.26%	0.08%
CC(=O)Nc1cccc(C#Cc2cncnc2Nc2ccc(OCc3cccc(F)c3)c(Cl)c2)n1	1.62%	-0.01%	3.44%	-0.35%	-1.8%	0.21%	3.12%	-1.33%	-1.57%	-2.16%	-1.66%	1.83%	6.55%	1.06%	-3.01%	-2.12%	-0.16%	2.97%	0.88%	0.46%
CS(=O)(=O)CCNCc1ccc(-c2ccc3ncnc(Nc4ccc(OCc5ccccc5)c(Cl)c4)c3c2)o1	0.5%	2.57%	4.72%	-0.17%	3.25%	-1.17%	0.8%	0.47%	2.09%	1.33%	6.3%	-1.42%	1.52%	-1.12%	-0.19%	-2.16%	-1.17%	-0.03%	3.61%	1.23%
Cc1nn(C)c2cc(N(C)c3ccnc(Nc4cccc(S(N)(=O)=O)c4)n3)ccc12	0.11%	-3.4%	-1.66%	4.32%	19.7%	3.77%	25.1%	1.54%	4.16%	-0.41%	2.2%	-1.51%	-1.14%	6.6%	30.8%	10.5%	53.8%		-0.74%	-0.2%
O=C(Nc1n[nH]c2nc(-c3ccco3)c(Br)cc12)C1CC1	2.64%	-0.09%	-0.41%	2.53%	6.49%	3.09%	3.71%	1.46%	2.57%	2.55%	2.11%	-4.07%	-5.19%	5.44%	4.94%	2.6%	3.08%	0.77%	5.14%	0.46%
CN1CCC(C(=O)Nc2n[nH]c3nnc(-c4ccccc4)cc23)CC1	7.39%	-1.72%	-1.01%	2.08%	5.41%	5.95%	5.33%	1.73%	5.59%	3.05%	3.34%	-2.38%	-0.73%	4.88%	4.26%	1.61%	1.12%			1.63%
Cc1nnc(-c2ccc(C)c(-c3ccc(C(=O)Nc4cccc(C#N)c4)cc3)c2)o1	5.78%	-2.92%	-1.26%			5.2%	22.9%	3.5%	1.58%	-0.3%	1.19%	-1.96%	-1.67%	2.12%	1.71%	1.98%	1.12%	-1.86%	0.49%	-2.17%
Cn1cc(C=C2C(=O)Nc3cccnc32)c2ccccc21	2.73%	-0.25%	-0.47%	3.62%	7.85%	3.65%	5.58%	-0.63%	2.23%	2.25%	2.65%	-3.21%	-4.48%	2.82%	7.17%	1.38%	3.54%	0.42%	4.05%	-3.04%
Nc1nc(-c2ccccn2)c(-c2ccc3ncccc3n2)s1	1.04%	0.57%	0.83%	-0.64%	6.59%	1.28%	3.29%	2.8%	5.95%	-0.21%	1.76%	-1.15%	-0.55%	4.05%	5.74%	2.87%	3.05%	4.8%	0.96%	-1.16%
COc1ccc(COc2ccc(Cc3cnc(N)nc3N)cc2OC)cc1	0.29%	2.01%	0.79%	0.58%	4.45%	2.44%	1%		0.37%	-1.2%	1.41%	-0.52%	-2.52%	0.14%	1.07%	-0.96%	0.68%	2.15%	-1.98%	-3.33%
